“And” between values parts separate entries of the source, which are not always exact repeats. Equal values may be shown once. The campaign covered roughly 360,000 compounds. About 1,600 (0.44%) were called active.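 Rule for the calls: active = every replicate showing at least 50% inhibition; inconclusive = mean inhibition at least 50% but not in every replicate; inactive = the rest.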 Shown is part of a subset that was picked to be rich in actives. Where a structure was tested more than once in an assay, its records may differ in their call.

This test deals with DNA repair protein RAD52 homolog (Homo sapiens) (UniProt P43351). The test can be described thus: blockers of RAD52 strand annealing activity – biochemical, FRET, single point, set 2, primary screen (AID 651710). Conditions: recombinant RAD52 DNA annealing, FRET fluorescence; at 18.7 µM; stronger effect = higher value.
Sequence of DNA repair protein RAD52 homolog (Homo sapiens) (P43351 whole entry, looked up): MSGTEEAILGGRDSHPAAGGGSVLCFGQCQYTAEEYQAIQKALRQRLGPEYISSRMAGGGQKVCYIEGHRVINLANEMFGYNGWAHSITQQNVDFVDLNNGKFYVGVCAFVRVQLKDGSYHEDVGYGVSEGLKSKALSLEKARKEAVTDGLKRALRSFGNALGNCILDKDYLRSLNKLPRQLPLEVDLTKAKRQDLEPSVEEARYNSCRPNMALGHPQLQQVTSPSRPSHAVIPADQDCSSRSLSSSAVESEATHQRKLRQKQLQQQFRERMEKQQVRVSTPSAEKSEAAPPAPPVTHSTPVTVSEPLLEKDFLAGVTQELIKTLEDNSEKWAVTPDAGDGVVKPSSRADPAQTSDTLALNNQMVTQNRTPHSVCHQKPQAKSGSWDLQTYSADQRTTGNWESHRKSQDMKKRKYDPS
In the case of `Cn1cnc(S(=O)(=O)N[C@H]2C=C[C@H](CC(=O)NCC3CCCCC3)O[C@@H]2CO)c1`, the inhibition was 2.08% (inactive).

Take `CCCCCCCCCCOC(=O)Cn1c(COc2ccc(C)cc2)[n+](C)c2ccccc21`: the inhibition is 79.8% (active).

For the compound `NCCCCCC(=O)N/N=C/c1ccc2nccnc2c1`, the inhibition is 87.9% (active).

Consider `COc1ccc(NC(=O)N(C)C[C@H]2Oc3ccc(NS(=O)(=O)c4ccc(F)cc4)cc3C(=O)N([C@@H](C)CO)C[C@@H]2C)cc1`, for which the inhibition was 15.8% (inactive).

Consider `N#Cc1ccc(-c2ccc(C3[C@@H]4CN(S(=O)(=O)c5ccccc5F)C[C@H]3N4)cc2)cc1` (some centres not stated), for which the inhibition is -15.8% (inactive) and -46.3% (inactive).

Consider `COc1ccc(NC(=S)SC)cc1OC`, for which the inhibition was -5.52% (inactive).

Consider `COc1ccccc1C#Cc1cnc2c(c1)C(=O)N([C@@H](C)CO)C[C@@H](C)[C@H](CN(C)C(=O)CN(C)C)O2`, for which the inhibition was 42.2% (inactive).

With `O=S(=O)(c1ccccc1)N1CCCCN2[C@H](C1)[C@H](c1ccc(-c3ccccc3)cc1)[C@@H]2CO`, the inhibition is -26.6% (inactive).

`C[C@H](CO)N1C[C@H](C)[C@H](CN(C)C)Oc2ccc(NC(=O)Nc3ccc(F)cc3)cc2CC1=O`: the inhibition is -3.53% (inactive).

`COc1ccccc1C#Cc1ccc([C@@H]2[C@H](CO)N3CCCCN(C(=O)C4CC4)C[C@@H]23)cc1`: the inhibition is 38.4% (inactive).

For the compound `Cc1onc(-c2ccccc2)c1C(=O)N=C(N)c1ccc(Cl)cc1`, the inhibition is -19.5% (inactive).

`CN1CCC[C@@H]1CCO[C@](C)(c1ccccc1)c1ccc(Cl)cc1`: the inhibition was 27.4% (inactive).

In the case of `O=C(C[C@H]1CC[C@@H](NC(=O)c2ccc(F)cc2)[C@@H](CO)O1)NCc1ccncn1`, the inhibition was -0.457% (inactive).

In the case of `CC=Cc1ccc2n(c1=O)C[C@@H]1[C@@H](CO)[C@H](C(=O)NCCC)[C@H]2N1C(=O)C1CC1` (mixture of isomers), the inhibition is 6.42% (inactive).

As to `CN(CC1CCCO1)S(=O)(=O)c1ccc(C(=O)Nc2ccc([N+](=O)[O-])cc2)cc1` (configuration not stated), the inhibition was -8.13% (inactive).

With `Cc1cc(N2CCOCC2)nc2ccc(NC(=S)N3CCN(Cc4ccccc4)CC3)cc12`, the inhibition was -21.2% (inactive).

For `C/C=C/c1ccc(C2[C@H]3CNC[C@@H]2N3Cc2cccc(F)c2)cc1` (some centres not stated), the inhibition was 16.5% (inactive).

Take `CN(C)CCNC(=O)c1cccc(-c2cnc3c(NC=O)cc(-c4cccc(C(F)(F)F)c4)cn23)c1`: the inhibition was 67% (active).

Take `CN(C)CC(=O)N1[C@@H](C#N)[C@@H](c2ccccc2-c2ccccc2F)[C@@H]1CO`: the inhibition is -4.36% (inactive).

For the compound `Cc1occc1C(=O)N/N=C/c1ccc(-c2cccc([N+](=O)[O-])c2)o1`, the inhibition was -14% (inactive).

Take `C[C@H](CO)N1C[C@H](C)[C@H](CN(C)Cc2ccc(C(F)(F)F)cc2)OCCCC[C@H](C)Oc2ccc(NS(=O)(=O)c3ccc(Cl)cc3)cc2C1=O`: the inhibition is 5.56% (inactive).

As to `CO[C@@H]1CN(C)C(=O)c2ccc(NC(C)=O)cc2OC[C@@H](C)N(Cc2ccc(-c3ccccn3)cc2)C[C@H]1C`, the inhibition is 20.8% (inactive).

As to `C[C@@H]1CCCCO[C@H](CN(C)C(=O)CCCN(C)C)[C@H](C)CN([C@@H](C)CO)C(=O)c2cc(NS(=O)(=O)c3ccccc3)ccc2O1`, the inhibition was 13.8% (inactive).

As to `O=C(NC1CCC1)[C@H]1[C@H](CO)[C@H]2Cn3c(ccc(C4=CCCCC4)c3=O)[C@@H]1N2CC1CC1`, the inhibition was 1.51% (inactive).

As to `C[C@@H]1CN([C@@H](C)CO)C(=O)Cc2cc(NC(=O)CCCN(C)C)ccc2O[C@@H]1CN(C)Cc1ccc(-c2ccccc2)cc1`, the inhibition was 86.8% (active).

Take `COc1cccc2sc3cc(NCC[C@@H]4CCCN4C)ccc3c(=O)c12`: the inhibition was -48.1% (inactive).

For `CCN(CC(=O)Nc1ccc(NC(C)=O)cc1)C(=O)C1CC(=O)N(Cc2ccc(C)cc2)C1` (configuration not stated), the inhibition was -6.68% (inactive).

Consider `COCCOC(=O)N1C(=O)[C@@]2(c3cc(C#CCNC(N)=O)ccc31)[C@H](C(=O)N1CCN(c3ncccn3)CC1)[C@H]1C(=O)O[C@H](c3ccccc3)[C@H](c3ccccc3)N1[C@@H]2c1ccccc1OCCO`, for which the inhibition was 31.5% (inactive).

Regarding `COc1ccc(NC(=O)Nc2ccc3c(c2)C(=O)N([C@@H](C)CO)C[C@@H](C)[C@H](CN(C)S(=O)(=O)c2cccs2)O3)cc1`, the inhibition is -4.93% (inactive).

As to `C[C@H](CO)N1C[C@H](C)[C@@H](CN(C)Cc2ccncc2)OCCCC[C@H](C)Oc2ccc(NS(=O)(=O)c3ccc(Cl)cc3)cc2C1=O`, the inhibition is -15.9% (inactive).

On to `COc1ccccc1S(=O)(=O)N1C[C@@H]2N[C@H](C1)C2c1ccc(-c2cccc(C)c2)cc1` (some centres not stated), for which the inhibition is 56.8% (active) and 37.8% (inactive).

Consider `C[C@@H]1CCCCO[C@@H](CN(C)S(=O)(=O)c2ccc(F)cc2)[C@@H](C)CN([C@@H](C)CO)C(=O)c2cc(NS(=O)(=O)c3cccs3)ccc2O1`, for which the inhibition was -29.4% (inactive).

`C[C@H]1CN([C@@H](C)CO)C(=O)c2cccc(NS(=O)(=O)c3cn(C)cn3)c2O[C@H]1CN(C)C(=O)Nc1ccc2c(c1)OCO2`: the inhibition is -13.3% (inactive).

Regarding `Nc1ccc(OCC(O)C[n+]2ccc(CCS(=O)(=O)[O-])cc2)cc1` (configuration not stated), the inhibition is 58.1% (active).

For the compound `COCCNc1nc(NCc2ccc(NC(C)=O)cc2)c2sccc2n1`, the inhibition was -6.25% (inactive).

Regarding `O=C1CCC(C(=O)OCC(=O)Nc2ccc(OC(F)F)cc2)=NN1`, the inhibition is 54.8% (active).

As for `CN(C)CCN1CCN(c2cc(-c3cccc(Cl)c3)nc3ccnn23)CC1`, the inhibition is 91.4% (active).

As for `C[C@@H]1CN([C@H](C)CO)C(=O)Cc2cc(NC(=O)CCCN(C)C)ccc2O[C@@H]1CN(C)Cc1ccc(Oc2ccccc2)cc1`, the inhibition is 54.4% (inactive).

`CC(=O)Nc1cc(-c2ccc(N3CCN(C)CC3)cc2)cn2c(-c3ccc(F)cc3)cnc12`: the inhibition is 18% (inactive).

As to `CC(=O)N(C)C[C@H]1[C@H](c2ccc(C3=CCCCC3)cc2)[C@H](CO)N1CC1CC1`, the inhibition was 17.9% (inactive).

On to `CO[C@@H]1CN(C)C(=O)c2cc(NC(=O)C3CC3)ccc2OC[C@@H](C)N(Cc2ccc(F)cc2)C[C@@H]1C`, for which the inhibition is -6.33% (inactive).

As for `Cn1ccc(=Nc2ccc(NC(=O)c3ccc(N=c4ccn(C)c5ccc([N+](=O)[O-])cc45)cc3)cc2)cc1`, the inhibition was 94.9% (active).

On to `CN1c2ccc(-c3ccc(C#N)cc3)cc2[C@@H]2[C@@H](CCN2S(=O)(=O)c2cccc(F)c2)[C@@H]1CO`, for which the inhibition was 8.85% (inactive).

Take `C[C@@H]1CN([C@H](C)CO)C(=O)c2cccc(NC(=O)Nc3ccc4c(c3)OCO4)c2O[C@H]1CN(C)S(=O)(=O)c1ccc(Cl)cc1`: the inhibition was -13.7% (inactive).

In the case of `C[C@@H]1CN([C@@H](C)CO)C(=O)c2cc(-c3cccnc3)cnc2O[C@H]1CN(C)Cc1ccc(-c2ccccc2)cc1`, the inhibition is 20.1% (inactive).

Take `OC[C@@H]1[C@H](c2ccc(C#Cc3ccccc3)cc2)[C@@H]2CN(Cc3cncnc3)CCCCN12`: the inhibition is -7.81% (inactive).

For the compound `CS(=O)(=O)N1CC2(C1)[C@H](c1ccccc1)[C@H](CO)N2Cc1ccc(F)cc1`, the inhibition is -16.8% (inactive).

In the case of `COc1ccccc1CNC(=O)Cn1cc2c(n1)CCCC2`, the inhibition was -14% (inactive).

In the case of `CO[C@H]1CN(C)C(=O)c2cc(NC(=O)NC(C)C)ccc2OC[C@H](C)N(C(=O)CN(C)C)C[C@H]1C`, the inhibition is -12.8% (inactive).

Turning to `N#Cc1ccc(-c2ccc([C@@H]3[C@H]4CNC[C@@H]3N4Cc3cc(F)ccc3F)cc2)cc1`, the inhibition is 69% (active).

For the compound `Cc1ccc2c(c1)C1CN(C)CCC1N2C(=S)Nc1ccc(OC(F)F)cc1` (configuration not stated), the inhibition is -9.14% (inactive).

`CCCc1ccc(OCC(O)CN2CCN(C(=O)OCC)CC2)cc1` (configuration not stated): the inhibition is -8.19% (inactive).

Consider `O=C(Nc1ccc(S(=O)(=O)Nc2nccs2)cc1)c1cc(-c2ccncc2)nc2ccccc12`, for which the inhibition is -42.2% (inactive).

In the case of `COc1cccc(-c2ccc([C@@H]3[C@@H](CO)N4C(=O)CN(C(=O)C5CCCCC5)C[C@H]34)cc2)c1`, the inhibition was -17.9% (inactive).

For `C[C@@H](O)C#Cc1ccc([C@H]2[C@@H](CO)N3CCCCN(CC4CC4)C[C@@H]23)cc1`, the inhibition was -24.5% (inactive).

In the case of `CC(=O)Nc1cc(-c2cccc(CO)c2)cn2c(-c3cccc(C(F)(F)F)c3)cnc12`, the inhibition is -17.3% (inactive).

Turning to `CC(C)CC#Cc1ccc2c(c1)O[C@H](CN(C)S(=O)(=O)c1cccc(F)c1)[C@@H](C)CN([C@@H](C)CO)S2(=O)=O`, the inhibition is 10.9% (inactive).

On to `COc1ccc(CN(C)C[C@H]2OCCCC[C@H](C)Oc3ccc(NC(=O)c4ccccc4)cc3C(=O)N([C@@H](C)CO)C[C@@H]2C)cc1`, for which the inhibition is 28.1% (inactive).

For `CC(=O)c1cccc(-c2cnc3c(NC=O)cc(-c4ccc(N5CCN(C)CC5)cc4)cn23)c1`, the inhibition was 73.8% (active).

For the compound `COc1cccc(NC(=O)Nc2ccc3c(c2)C(=O)N(C)C[C@H](OC)[C@@H](C)CN[C@@H](C)CO3)c1`, the inhibition is 45.9% (inactive).

For `COC(=O)N(C)C[C@@H]1OCc2cnnn2CCCC(=O)N([C@@H](C)CO)C[C@@H]1C`, the inhibition is 0.525% (inactive) and 0.31% (inactive).

As for `CC(C)NC(=O)N(C)C[C@H]1OCCCC[C@H](C)Oc2ccc(NC(=O)Nc3ccc(C(F)(F)F)cc3)cc2C(=O)N([C@H](C)CO)C[C@@H]1C`, the inhibition is -13.2% (inactive).

For orientation: inhibition means the relative decrease from the control value, in per cent.
